# Most compounds without a hit are left out; they make up all but 2.5% or so of the library.
# GRK2 inh: inhibitors of human GRK2 displacing RNA aptamer | inhibition of aptamer binding, % at 10 µM | 330,000 compounds, 0.59% hits | bead flow cytometry, FAM-aptamer displacement from GRK2 | P25098 | AID 488847;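 active = inhibition of aptamer binding above 40%, roughly 3 SD of noise, on plates passing a quality check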;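 note: median bead fluorescence of bound FAM aptamer so fluorescent compounds give negative values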
# Target sequence (P25098 whole entry, looked up): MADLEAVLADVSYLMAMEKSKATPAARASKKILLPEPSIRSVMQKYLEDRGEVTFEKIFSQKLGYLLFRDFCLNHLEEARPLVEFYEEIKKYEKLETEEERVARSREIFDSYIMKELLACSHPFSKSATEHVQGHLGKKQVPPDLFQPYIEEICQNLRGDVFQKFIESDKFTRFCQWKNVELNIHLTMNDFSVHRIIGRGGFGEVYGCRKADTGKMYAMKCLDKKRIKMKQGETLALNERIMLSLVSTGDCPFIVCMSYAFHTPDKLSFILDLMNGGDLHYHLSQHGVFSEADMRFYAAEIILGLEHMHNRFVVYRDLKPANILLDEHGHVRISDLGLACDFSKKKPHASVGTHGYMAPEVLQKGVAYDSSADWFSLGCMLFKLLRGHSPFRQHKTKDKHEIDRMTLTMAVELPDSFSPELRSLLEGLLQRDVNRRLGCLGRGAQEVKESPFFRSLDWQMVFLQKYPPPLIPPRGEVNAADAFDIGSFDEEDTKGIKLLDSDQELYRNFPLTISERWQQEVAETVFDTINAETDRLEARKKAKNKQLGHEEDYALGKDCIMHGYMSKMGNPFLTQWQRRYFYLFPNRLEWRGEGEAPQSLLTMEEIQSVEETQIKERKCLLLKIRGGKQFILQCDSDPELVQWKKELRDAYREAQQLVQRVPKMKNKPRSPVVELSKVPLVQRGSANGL
# MEKK3 PB1 HTS: MEKK3-MEK5 PB1 interaction, increase or decrease; Q99759; bead-based flow cytometry, Alexa488-MEK5 binding to MEKK3; actives lie on both sides; 0 = blocked by unlabeled MEK5, 100 = vehicle; binding response (% of control), % at 10 µM; 290,000 compounds, 1.4% hits;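 active = binding response more than 3 SD above or below the average of its plate-row segment, actives on both sides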;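 note: Alexa488 bead fluorescence after subtracting the streptavidin-only scavenger bead signal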
# MEKK2 WT-MEK5: raises or lowers MEK5 binding to wildtype human MEKK2 PB1 domain; 290,000 compounds, 1.1% hits; binding response (% of control), % at 10 µM; bead flow cytometry, Alexa488-MEK5 binding to MEKK2 WT; actives lie on both sides; in the data active = binding response below about 67% or above about 130%
# MEKK2 mut-MEK5: signal of MEK5 binding to mutant human MEKK2 PB1 domain; bead flow cytometry, Alexa488-MEK5 binding to MEKK2 mutant; percent response, % at 10 µM; 290,000 compounds, 0.35% hits; AID 1530; in the data active = percent response above about 24%, passing the limit was not always enough
# MEKK2wt confirm: raises or lowers MEK5 binding to wildtype human MEKK2, retest. shares compounds with MEKK3 PB1 HTS. bead flow cytometry, Alexa488-MEK5 binding to MEKK2 WT; actives lie on both sides. binding response (% of control), % at 10 µM. 5,900 compounds, 2.4% hits. AID 1892; in the data active = binding response below about 16% or above about 210%; inactive = in between
# MEKK2mut-MEK5: signal of MEK5 binding to mutant human MEKK2, retest | shares compounds with MEKK3 PB1 HTS | bead flow cytometry, Alexa488-MEK5 binding to MEKK2 mutant | percent response, % at 10 µM | 5,900 compounds, 2% hits; in the data active = percent response mostly above about 71%, no sharp cut-off; inactive = mostly below about 38%;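 note: higher means compound restores mutant binding toward wildtype level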
# MEKK3-MEK5 inh: MEKK3-MEK5 PB1 inhibition, single concentration confirmation | bead flow cytometry, Alexa488-MEK5 binding to MEKK3; stronger effect = lower value | 5,900 compounds, 1.8% hits | AID 1894 | shares compounds with MEKK3 PB1 HTS | binding response (% of control), % at 10 µM;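 active = binding response below 72% of control, or above a set upper limit, though filed actives all read lower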;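 note: 100% = DMSO only wells and 0% = binding blocked by excess unlabeled MEK5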
# The depositor's hits bear a star; x = not tested or not shown; [ ] = another dose, or the depositor's remark.
SMILES,GRK2 inh,MEKK3 PB1 HTS,MEKK2 WT-MEK5,MEKK2 mut-MEK5,MEKK2wt confirm,MEKK2mut-MEK5,MEKK3-MEK5 inh
Cc1cc(C=C(C#N)C#N)ccc1N1CCCC1,1,82,63*[inhibitor],-12,83,-10,92
CCOC(=O)c1cncn1[C@@H](C)c1ccccc1,1,x,x,x,x,x,x
CC(=O)N[C@@H]1CC[C@@]2(O)[C@H]3Cc4ccc(O)c5c4[C@@]2(CCN3CC2CC2)[C@@H]1O5,1,x,x,x,x,x,x
COc1cc2[nH]c(=O)n(-c3cccc(Cl)c3)c(=O)c2cc1OC,2,105,108,9,x,x,x
C1=C(c2ccccc2)CCNC1,0,109,106,17,x,x,x
CCN1C(=O)C(=C/C=C/c2ccco2)C(=O)N(CC)C1=S,30,86,59*[inhibitor],-3,84,-9,94
CN[C@@H]1C[C@@H](c2ccc(Cl)c(Cl)c2)c2ccccc21,0,106,142*,11,133,11,106
COC(=O)C1=C(c2ccc(Cl)c(C(F)(F)F)c2)C[C@@H]2CC[C@H]1N2C(=O)N1CCC(C)CC1,1,x,x,x,x,x,x
O=C/C=C/c1ccccc1,0,x,x,x,x,x,x
CC1C2Cc3ccc(O)cc3[C@]1(C)CCN2CCc1ccccc1 (stereo partly drawn),0,x,x,x,x,x,x
Cc1ccc(C(O)(C(=O)NNC(=O)CN2CCN(C)CC2)c2ccc(C)cc2)cc1,0,67*[inhibitor],101,0,106,6,107
C[C@]12C=CC(=O)C=C1CC[C@@H]1C2CC[C@]2(C)OC(=O)CCC12 (stereo partly drawn),0,105,105,6,x,x,x
O=C1NC(=O)[C@]2(Cc3ccccc3N3CCN(c4ccccc4)CC32)C(=O)N1Cc1ccccc1 (stereo partly drawn),3,107,103,0,x,x,x
CCn1c(O)c(/C=N/N2CCOCC2)c(=O)n(CC)c1=S,3,143*,102,0,102,-4,103
Cc1ccc2c(c1)C1CN(C)CCC1N2C(=O)c1ccco1 (stereo not drawn),0,71*[inhibitor],83,-15,107,-4,100
CC(C)NP(=O)(NC(C)C)OP(=O)(NC(C)C)NC(C)C,0,x,x,x,x,x,x
COc1cc(CNCCc2ccc3c(c2)OCO3)cc(OC)c1OC,0,47*[inhibitor],60,-13,104,-1,103
CCCCNC(C)Cc1ccccc1 (stereo not drawn),0,x,x,x,x,x,x
CC(NCc1ccc(Cl)c(Cl)c1)C(O)c1ccccc1 (stereo not drawn),1,97,98,-7,x,x,x
CCCCCCCSc1cc(OC)c(CCNC)cc1OC,0,92,149*,23,130,11,81
CC(=O)O[C@@H]1CC[C@]2(C)C3CC[C@]4(C)C(=O)[C@H](O)CC4C3[C@@H](OC(C)=O)C[C@H]2C1 (stereo partly drawn),1,x,x,x,x,x,x
CCOC(=O)C(O)(c1ccc(NC(=S)NC(=O)c2ccc(Cl)cc2Cl)c(C)c1)C(F)(F)F (stereo not drawn),0,147*,102,1,92,-8,94
COc1cc(CNCCc2ccc3c(c2)OCO3)ccc1O,0,102,108,6,x,x,x
COC(=O)C(O)(c1ccc(NC(=S)NC(=O)c2ccc(Cl)cc2Cl)cc1)C(F)(F)F (stereo not drawn),1,148*,106,3,92,-4,102
COC(=O)C1=C(c2ccc(OC(F)(F)F)cc2)C[C@@H]2CC[C@H]1N2C(=O)NC1CCCCC1,0,x,x,x,x,x,x
SMILES,GRK2 inh,MEKK3 PB1 HTS,MEKK2 WT-MEK5,MEKK2 mut-MEK5,MEKK2wt confirm,MEKK2mut-MEK5,MEKK3-MEK5 inh
CCOc1c(Cl)cc(CNCCc2c[nH]c3ccccc23)cc1OC,0,102,156*,38,127,13,102
Cc1cccc(-n2c(-c3cccs3)nc3ccccc3c2=O)c1,5,130*,100,0,98,-5,103
Cc1nn(Cc2ccccc2Cl)c(C)c1C(=O)OCC(=O)NC1CCCC(C)C1C (stereo not drawn),0,141*,104,1,103,-1,101
O=C1NC(=S)NC(=O)C1C/C=C/c1ccccc1,0,91,-7.0*[inhibitor],-34,96,0,104
O=C1C2CCCN2C(c2cccc(Cl)c2)N1c1ccccn1 (stereo not drawn),1,0.0*[inhibitor],0.0*[inhibitor],-17,102,2,101
C=CCN1C(=O)NC(=O)/C(=C/c2cc3c4c(c2)CCCN4CCC3)C1=O,7,93,26*[inhibitor],8,89,-15,98
Cc1ccsc1-c1nc(CSCC(=O)N2CCC3(CC2)OCCO3)c(C)o1,0,123*,115,6,104,3,102
CCOC(=O)c1c(C)n(Cc2ccccc2)c2ccc(OCC(O)CNC(C)(C)C)cc12 (stereo not drawn),12,107,150*,21,150,36,106
CC(=O)c1c(O)n(-c2cccc(Cl)c2)c(=O)[nH]c1=O (tested in a mixture with another compound),0,128*,108,27,104,-4,103
O=C(COc1ccccc1)N1CCN(CC2CC=CCC2)CC1 (stereo not drawn),1,96,95,-8,x,x,x
Cc1cccc(C(O)(C(=O)NNC(=O)CN2CCN(C)CC2)c2cccc(C)c2)c1,0,90,98,1,x,x,x
CCOc1cc2c(cc1OCC)-n1cccc1C(c1ccccc1F)NC2 (stereo not drawn),0,108,110,5,x,x,x
COc1cc(C)c(CNCCc2c[nH]c3ccccc23)cc1C,0,102,123,26*,82,-3,69*
O=C1NC(=O)N(Cc2ccccc2)C(=O)/C1=C/C=C/c1ccco1,1,101,97,-4,x,x,x
CCn1c(O)c(C=NCCN2CCOCC2)c(=O)n(CC)c1=S,1,93,97,0,x,x,x
CC(OC(=O)c1cn(C)c2ccccc12)C(=O)N1CCCC1 (stereo not drawn),0,x,x,x,x,x,x
O=C1NC(=O)C2(Cc3ccccc3N3CCCC32)C(=O)N1Cc1ccccc1 (stereo not drawn),0,-2.0*[inhibitor],-30*[inhibitor],-30,100,0,102
Cc1[nH]c2ccccc2c1C1=CCNCC1,4,113,76,144*,107,2,103
Cc1ccc(CN2C3CCCC2CC(NC(=O)Nc2cccc(F)c2)C3)cc1 (stereo not drawn),0,94,122,2,x,x,x
COc1ccc2c3c([nH]c2c1)C(C)=NCC3,11,82,29*[inhibitor],4,103,-3,100

# Screening results (PubChem)
